Dicer processing = inhibitors of human Dicer processing of pre-microRNA; Q9UPY3; 47,000 tested, 6% active; cat-ELCCA pre-miR-21 Dicer processing, chemiluminescence; active compounds read high; z-score at 25 µM; AID 1347074; in the data active means z-score above about 3, passing the limit was not always enough;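 further: higher signal means more uncleaved substrate so more Dicer inhibition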
Numbers stand for hits; n = inactive. Shown is part of a subset that was picked to be rich in hits.

SMILES | Dicer processing
Cc1cc(C)nc(SCC(=O)n2c(C)c(C)c3ccccc32)n1 | n
COc1cc2nc(-c3cccc(Br)c3)oc(=O)c2cc1OC | 26.6
Cc1ccc(-c2cnc(NCc3cc(Br)ccc3F)n2C)cc1 | n
COc1ccc(OC)c(NC(=O)CSc2nccn2C)c1 | n
CN1c2ccsc2C(=O)/C(=N\Nc2ccccc2Cl)S1(=O)=O | n
COc1ccc(-c2nnc(SCc3ccc(Cl)cc3)o2)cc1 | n
Oc1c(C(Nc2ccccn2)c2ccccc2Cl)ccc2cccnc12 (stereo not given) | 3.9
COc1ccc(NC2CC(=O)N(c3cccc4ccccc34)C2=O)cc1 (stereo not given) | n
CS(=O)c1sc(Cl)c2c1C(=O)CCC2 (stereo not given) | n
Cc1nc2sccn2c1-c1csc(Nc2ccc(Br)cc2)n1 | 4.21
Cc1ccc(-n2cnc3cc(NCc4ccncc4)ccc32)cc1 | n
COc1ccc(CN2CCN(Cc3ccc4c(c3)OCO4)CC2)cc1OCc1ccccc1 | n
CCOC(=O)c1cc2cc([N+](=O)[O-])ccc2[nH]1 | n
COc1ccc(N2CCCCC2)c([N+](=O)[O-])c1 | n
Cc1cccn2cc(-c3ccc(NS(=O)(=O)c4ccccc4)cc3)nc12 | n
COC(=O)C1=C(C)NC(=O)CC1c1ccc(F)cc1 (stereo not given) | n
O=c1oc(-c2sc3ccccc3c2Cl)nc2cc(Cl)ccc12 | n
O=C(O)CNc1nc(-c2ccccc2)c2cc(Br)ccc2n1 | n
CCOC(=O)Oc1cc2oc(=O)sc2cc1Cl | n
CC1(C)Cc2c(C#N)c(SCc3ccccc3)nc(N3CCOCC3)c2CO1 | n
COc1cc(/C=C2\N=C(SC)SC2=O)ccc1OCc1ccccc1 | n
COc1cccc(N2CCc3c(C)nc4ccc(Cl)cc4c32)c1 | n
Cc1ccc(S(=O)(=O)NC(C)c2ccccc2)cc1 (stereo not given) | n
COc1ccc(C(Nc2cc(C)ccn2)c2ccc3ccc(C)nc3c2O)cc1 (stereo not given) | n
O=C(Cn1c(-c2ccccn2)nc2ccccc21)NCCCn1ccnc1 | n
SMILES | Dicer processing
O/N=C/c1ncc(C(F)(F)F)cc1Cl | n
Nc1nonc1-c1nc2ccccc2n1Cc1ccccc1Cl | n
COc1cccc(OCC(O)CN2CC(C)OC(C)C2)c1 (stereo not given) | n
CCOC(=O)CSc1nc(-c2ccccc2)cn1-c1ccccc1 | n
CN(C)c1ccc(C=C(c2ccc(N)cc2)c2ccc(N)cc2)cc1 | 6.36
C/C(=N\N=C(/C)c1ccc(C)cc1)c1ccc(C)cc1 | n
COc1ccc(CCNC(=S)NCCc2ccccc2)cc1OC | n
COc1cccc(C2C3=C(Nc4c2c(=O)n(C)c(=O)n4C)c2ccccc2C3=O)c1 (stereo not given) | n
COc1ccc(C2Oc3c(OC)cccc3C3CC(c4cc(OC)ccc4O)=NN32)cc1 (stereo not given) | n
Cc1c(-c2ccnn2C(=O)Nc2ccccc2)cnn1-c1ccccc1 | n
Clc1ccc(Sc2c(-c3ccccc3)nc3sccn23)cc1 | n
O=C1c2cccc3cccc(c23)C(=O)N1c1ccccc1O | n
O=C1CSCN1Cc1c(Cl)cccc1Cl | n
COCCCn1c(=S)[nH]c2cc(Cl)ccc2c1=O | n
CN(C)CC1(C(OC(=O)c2ccc([N+](=O)[O-])cc2)c2cccc(F)c2)CCCCC1 (stereo not given) | n
COc1ccc(-c2sc(/N=C/c3ccc(-c4ccccc4)cc3)c(C#N)c2C)cc1OC | n
Fc1ccc(/C=N/NC(=S)N/N=C/c2ccc(F)cc2)cc1 | n
CSc1nnc2c(n1)OC(C1CC=C(C)CC1)Nc1ccccc1-2 (stereo not given) | 3.2
Cc1onc(-c2c(Cl)cccc2Cl)c1NC(=O)NC(=O)c1c(Cl)cccc1Cl | n
Cc1cc(C(F)(F)F)n2nc(-c3ccc(C(C)(C)C)cc3)cc2n1 | n
CN(C)C(=S)SCc1ccccc1C(=O)Oc1c(Cl)cccc1Cl | 3.6
COc1ccc(OC)c(S(=O)(=O)c2ccc(Cl)cc2[N+](=O)[O-])c1 | 4.21
N#Cc1ccc(N=Nc2c(O)c(C(=O)Nc3ccccc3)cc3ccccc23)cc1 | n
CN(C)c1ccc(C2=Nc3cccc4cccc(c34)N2)cc1 | n
CCOC(=O)c1c(C)n(C)c2cc(-c3ccc(CC)cc3)c(O)cc12 | 3.5
SMILES | Dicer processing
O=[N+]([O-])c1cc(Br)cc2c1[nH]c1c(Br)cc(Br)cc12 | n
Cc1c(Cc2ccccc2)c(-n2ccnc2)n2c(nc3ccccc32)c1C#N | n
CCCn1c(=O)cc(N)n(-c2ccc(Cl)cc2)c1=O | 5.06
CCN(CC)CCSCCOC(=O)c1oc2ccccc2c1C | n
CC(=O)OC[C@@H](OC(C)=O)[C@@H](OC(C)=O)C1OC(=O)C2N(C(C)=O)[C@H]1SC2(C)C (stereo not given in full) | n
CN(C)c1ccc(C(=O)c2ccccc2C(=O)O)c(O)c1 | 3.2
COc1ccc(C2C3=C(CC(C)(C)CC3=O)NC3=C2C(=O)CC(C)(C)C3)cc1Cl | n
CN(C)c1ccc(/C=C/c2nc3n(n2)C=COc2ccccc2-3)cc1 | 6.1
CCn1c2c(c(=O)[nH]c1=O)C(c1ccc(C)cc1)C1=C(N2)c2ccccc2C1=O (stereo not given) | n
Cc1ccc(CSc2nnc(-c3ccc(C(F)(F)F)cn3)s2)cc1 | n
Nc1ccc(Nc2ccc(N)cc2S(=O)(=O)O)cc1 | 44
COc1ccc(-c2c(C(F)(F)F)nn3c(C)c(-c4ccccc4)c(C)nc23)cc1 | n
O=c1[nH]c2ccccc2n1Cc1ccc(Cl)cc1 | n
c1cc2c(cc1CNCCCN1CCOCC1)OCO2 | 5.75
COC(=O)Cc1c(C)ncnc1OCC(=O)Nc1ccc2c(c1)OCCO2 | n
CS(=O)(=O)c1sc(Br)c2c1C(=O)CCC2 | 4.4
O=C(NCC1CCCO1)C1CC(c2cccc(Br)c2)=NO1 (stereo not given) | n
CC(=O)N1N=C(c2ccco2)CC1c1cn(-c2ccccc2)nc1-c1cccs1 (stereo not given) | n
COC(=O)c1scc(Br)c1OC(=O)c1ccc(C(C)(C)C)cc1 | n
COc1ccc2nc(C)cc(-n3nc(C)cc3C)c2c1 | n
CCCCNc1nc2c(c(=O)[nH]c(=O)n2C)n1CC(C)C | n
COc1ccc(C2C(C(=O)OC(C)C)=C(C)NC3=C2C(=O)CCC3)c(OC)c1 (stereo not given) | n
O=C1c2ccccc2CC(=O)c2sccc21 | n
COC(=O)CNC(=O)Cn1cnc2c1c(=O)n(C)c(=O)n2C | n
COc1cccc(C2=NN3C(C2)c2cc(Br)ccc2OC3c2ccncc2)c1 (stereo not given) | 6.7
SMILES | Dicer processing
Cc1ccnc(Nc2nc(-c3c(C)nc4ccccn34)cs2)c1 | 3.09
CN(C)c1ccc(NC(=O)c2cc3sc4ccccc4c3s2)cc1 | 6.47
CCNC(=O)N(C)c1nncnc1C(=O)NC | 4.5
C=Cc1c(S(C)(=O)=O)sc(C(=O)OCC)c1C | n
CC1CCN(c2nc3ccccc3nc2SCC(=O)N2CCOCC2)CC1 | 3.86
CC1=C(C(=O)OC2CCCCC2)C(c2ccccn2)C2=C(CC(c3ccccc3)CC2=O)N1 (stereo not given) | n
COC(=O)c1sc2c(c1N(C(C)=O)C(C)=O)CSc1ccc(Cl)cc1-2 | n
O=C(O)CCCNc1nc(Cl)nc(N2CCOCC2)n1 | 4.7
CCCc1nc2cc(C)c(C)cc2nc1C | n
Cc1nc2ccc(F)cc2c2c1CCN2c1ccc(Cl)cc1 | n
Oc1c(C(c2ccncc2)N2CCOCC2)cc(Cl)c2cccnc12 (stereo not given) | n
FC(F)(F)c1ccccc1N/N=C/c1c(Br)sc2ccc(Cl)cc12 | n
